# Laboratory results as given in ChEMBL document CHEMBL1961873, “Compounds: GSK PKIS; Assays: Nanosyn kinase panel” (2012).
# Key:
# [1] = molecular target: T1, Inhibitor of nuclear factor kappa-B kinase subunit epsilon (Homo sapiens) (UniProt Q14164); settings: at 1 µM;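 further: reported values are averaged percent inhibition figures against human IKKε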
# T1 sequence (whole entry): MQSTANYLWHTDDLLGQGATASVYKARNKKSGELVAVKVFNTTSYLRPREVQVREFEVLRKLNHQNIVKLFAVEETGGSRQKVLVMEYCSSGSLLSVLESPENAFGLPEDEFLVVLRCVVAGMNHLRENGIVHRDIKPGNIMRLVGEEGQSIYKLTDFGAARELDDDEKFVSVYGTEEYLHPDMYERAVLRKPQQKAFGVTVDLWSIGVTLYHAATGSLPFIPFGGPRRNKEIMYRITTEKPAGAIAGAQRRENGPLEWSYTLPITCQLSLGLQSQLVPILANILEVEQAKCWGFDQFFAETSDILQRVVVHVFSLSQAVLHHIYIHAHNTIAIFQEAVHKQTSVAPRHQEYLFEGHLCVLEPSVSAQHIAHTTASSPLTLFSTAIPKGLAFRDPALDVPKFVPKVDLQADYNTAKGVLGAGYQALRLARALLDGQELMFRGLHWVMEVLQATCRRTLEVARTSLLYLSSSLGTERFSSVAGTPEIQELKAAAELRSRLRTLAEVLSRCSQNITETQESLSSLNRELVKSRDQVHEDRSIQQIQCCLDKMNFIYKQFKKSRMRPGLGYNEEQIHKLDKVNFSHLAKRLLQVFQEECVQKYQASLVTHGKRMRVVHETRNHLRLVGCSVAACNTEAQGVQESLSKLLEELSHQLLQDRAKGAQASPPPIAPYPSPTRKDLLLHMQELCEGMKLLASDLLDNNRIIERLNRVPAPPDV
# [2] = molecular target: T2, Serine/threonine-protein kinase Nek1 (Homo sapiens) (UniProt Q96PY6); settings: at 0.1 µM
# T2 sequence (whole entry): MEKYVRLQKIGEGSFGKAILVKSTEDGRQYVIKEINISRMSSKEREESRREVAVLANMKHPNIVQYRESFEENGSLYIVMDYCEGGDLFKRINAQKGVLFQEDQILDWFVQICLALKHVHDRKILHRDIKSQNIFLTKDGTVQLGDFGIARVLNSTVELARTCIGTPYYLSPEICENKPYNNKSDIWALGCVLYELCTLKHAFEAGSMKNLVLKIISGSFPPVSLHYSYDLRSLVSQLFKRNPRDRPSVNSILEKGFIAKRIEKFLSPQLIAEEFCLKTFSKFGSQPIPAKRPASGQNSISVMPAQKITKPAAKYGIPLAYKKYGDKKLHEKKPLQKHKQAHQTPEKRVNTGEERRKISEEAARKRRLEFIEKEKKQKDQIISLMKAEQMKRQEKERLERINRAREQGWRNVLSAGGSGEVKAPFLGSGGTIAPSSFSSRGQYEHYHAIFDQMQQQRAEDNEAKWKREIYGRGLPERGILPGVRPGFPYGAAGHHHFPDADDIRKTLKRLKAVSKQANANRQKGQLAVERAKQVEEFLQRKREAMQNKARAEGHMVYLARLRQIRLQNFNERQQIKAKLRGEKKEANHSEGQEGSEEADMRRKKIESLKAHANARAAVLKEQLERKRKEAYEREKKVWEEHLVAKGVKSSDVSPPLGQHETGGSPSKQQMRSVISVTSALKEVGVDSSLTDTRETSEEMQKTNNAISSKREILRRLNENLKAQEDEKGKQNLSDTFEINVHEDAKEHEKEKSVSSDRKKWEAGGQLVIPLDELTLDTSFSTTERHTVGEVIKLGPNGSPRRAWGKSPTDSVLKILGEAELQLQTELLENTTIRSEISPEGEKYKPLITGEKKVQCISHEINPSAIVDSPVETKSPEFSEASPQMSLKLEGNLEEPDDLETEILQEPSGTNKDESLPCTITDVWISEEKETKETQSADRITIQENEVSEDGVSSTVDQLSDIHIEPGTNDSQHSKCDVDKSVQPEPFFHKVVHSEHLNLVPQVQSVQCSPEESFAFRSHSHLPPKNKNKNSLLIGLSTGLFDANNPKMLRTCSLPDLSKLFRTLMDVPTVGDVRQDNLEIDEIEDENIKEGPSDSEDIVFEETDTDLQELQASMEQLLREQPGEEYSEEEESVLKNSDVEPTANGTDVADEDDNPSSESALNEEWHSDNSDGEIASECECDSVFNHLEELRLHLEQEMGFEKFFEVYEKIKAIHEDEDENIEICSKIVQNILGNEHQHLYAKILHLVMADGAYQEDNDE
# [3] = molecular target: T2, Serine/threonine-protein kinase Nek1 (Homo sapiens); settings: at 1 µM
# [4] = molecular target: T3, Serine/threonine-protein kinase Nek2 (Homo sapiens) (UniProt P51955); settings: at 0.1 µM
# T3 sequence (whole entry): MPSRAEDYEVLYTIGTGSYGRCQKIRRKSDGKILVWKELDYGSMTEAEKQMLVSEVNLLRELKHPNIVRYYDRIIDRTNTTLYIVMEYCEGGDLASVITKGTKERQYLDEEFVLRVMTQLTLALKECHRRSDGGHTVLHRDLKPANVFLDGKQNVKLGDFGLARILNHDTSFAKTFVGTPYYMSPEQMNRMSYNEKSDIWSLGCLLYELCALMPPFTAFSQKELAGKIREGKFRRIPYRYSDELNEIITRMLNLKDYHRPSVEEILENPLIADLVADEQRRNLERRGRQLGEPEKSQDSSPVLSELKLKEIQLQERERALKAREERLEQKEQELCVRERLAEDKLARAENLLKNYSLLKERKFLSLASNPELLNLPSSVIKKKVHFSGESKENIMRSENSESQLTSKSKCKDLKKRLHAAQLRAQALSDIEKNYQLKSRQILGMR
# [5] = molecular target: T3, Serine/threonine-protein kinase Nek2 (Homo sapiens); settings: at 1 µM
# [6] = molecular target: Serine/threonine-protein kinase Nek6 (Homo sapiens) (UniProt Q9HC98); settings: at 0.1 µM
# Chain of Serine/threonine-protein kinase Nek6 (Homo sapiens) (Q9HC98 whole entry): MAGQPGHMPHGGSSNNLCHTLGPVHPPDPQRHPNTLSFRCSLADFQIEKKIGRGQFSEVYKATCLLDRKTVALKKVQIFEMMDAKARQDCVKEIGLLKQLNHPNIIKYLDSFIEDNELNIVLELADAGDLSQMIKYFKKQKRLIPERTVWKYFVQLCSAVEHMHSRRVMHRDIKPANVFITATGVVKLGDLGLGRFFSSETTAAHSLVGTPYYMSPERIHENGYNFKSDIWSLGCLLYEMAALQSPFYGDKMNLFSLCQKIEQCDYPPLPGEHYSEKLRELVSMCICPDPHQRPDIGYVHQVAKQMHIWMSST
# [7] = molecular target: Serine/threonine-protein kinase Nek6 (Homo sapiens) (UniProt Q9HC98); settings: at 1 µM
# [8] = molecular target: Serine/threonine-protein kinase Nek7 (Homo sapiens) (UniProt Q8TDX7); settings: at 0.1 µM
# Chain of Serine/threonine-protein kinase Nek7 (Homo sapiens) (Q8TDX7 whole entry, looked up): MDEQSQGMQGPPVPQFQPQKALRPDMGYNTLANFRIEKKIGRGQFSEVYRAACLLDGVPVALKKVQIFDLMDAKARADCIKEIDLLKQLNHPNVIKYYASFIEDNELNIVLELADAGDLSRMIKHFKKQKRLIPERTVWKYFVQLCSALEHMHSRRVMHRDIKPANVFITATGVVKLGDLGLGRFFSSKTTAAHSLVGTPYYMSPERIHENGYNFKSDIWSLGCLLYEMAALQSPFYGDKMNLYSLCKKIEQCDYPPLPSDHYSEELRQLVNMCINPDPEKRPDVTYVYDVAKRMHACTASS
# [9] = molecular target: Serine/threonine-protein kinase Nek7 (Homo sapiens) (UniProt Q8TDX7); settings: at 1 µM
# [10] = molecular target: T4, Serine/threonine-protein kinase Nek9 (Homo sapiens) (UniProt Q8TD19); settings: at 0.1 µM
# T4 sequence (whole entry): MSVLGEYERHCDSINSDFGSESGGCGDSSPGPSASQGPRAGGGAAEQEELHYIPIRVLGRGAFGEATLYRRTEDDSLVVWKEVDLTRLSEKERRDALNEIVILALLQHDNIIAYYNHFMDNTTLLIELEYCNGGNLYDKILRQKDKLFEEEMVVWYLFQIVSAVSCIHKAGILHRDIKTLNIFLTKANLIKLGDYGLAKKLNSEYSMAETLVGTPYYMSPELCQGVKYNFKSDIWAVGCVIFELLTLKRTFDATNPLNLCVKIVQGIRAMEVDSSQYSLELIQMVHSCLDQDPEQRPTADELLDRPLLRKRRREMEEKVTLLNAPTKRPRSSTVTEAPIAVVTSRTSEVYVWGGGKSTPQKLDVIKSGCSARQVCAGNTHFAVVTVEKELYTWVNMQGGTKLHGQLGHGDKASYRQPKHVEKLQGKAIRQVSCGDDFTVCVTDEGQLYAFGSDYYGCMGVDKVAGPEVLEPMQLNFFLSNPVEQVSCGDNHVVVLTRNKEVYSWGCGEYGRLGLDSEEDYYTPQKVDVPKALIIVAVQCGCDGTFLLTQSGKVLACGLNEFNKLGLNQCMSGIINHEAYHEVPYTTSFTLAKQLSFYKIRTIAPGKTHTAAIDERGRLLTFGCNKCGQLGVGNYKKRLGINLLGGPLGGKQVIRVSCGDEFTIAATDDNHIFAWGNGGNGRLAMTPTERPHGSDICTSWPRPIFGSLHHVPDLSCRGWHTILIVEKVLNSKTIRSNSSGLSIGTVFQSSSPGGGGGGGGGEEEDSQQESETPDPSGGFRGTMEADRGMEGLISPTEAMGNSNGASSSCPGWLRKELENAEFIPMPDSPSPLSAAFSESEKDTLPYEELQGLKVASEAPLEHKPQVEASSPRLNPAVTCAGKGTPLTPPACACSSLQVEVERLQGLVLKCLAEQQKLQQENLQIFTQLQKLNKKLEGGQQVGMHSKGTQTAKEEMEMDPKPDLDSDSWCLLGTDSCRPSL
# [11] = molecular target: T4, Serine/threonine-protein kinase Nek9 (Homo sapiens); settings: at 1 µM
# [12] = molecular target: Serine/threonine-protein kinase PLK1 (Homo sapiens) (UniProt P53350); settings: at 0.1 µM
# Chain of Serine/threonine-protein kinase PLK1 (Homo sapiens) (P53350 whole entry): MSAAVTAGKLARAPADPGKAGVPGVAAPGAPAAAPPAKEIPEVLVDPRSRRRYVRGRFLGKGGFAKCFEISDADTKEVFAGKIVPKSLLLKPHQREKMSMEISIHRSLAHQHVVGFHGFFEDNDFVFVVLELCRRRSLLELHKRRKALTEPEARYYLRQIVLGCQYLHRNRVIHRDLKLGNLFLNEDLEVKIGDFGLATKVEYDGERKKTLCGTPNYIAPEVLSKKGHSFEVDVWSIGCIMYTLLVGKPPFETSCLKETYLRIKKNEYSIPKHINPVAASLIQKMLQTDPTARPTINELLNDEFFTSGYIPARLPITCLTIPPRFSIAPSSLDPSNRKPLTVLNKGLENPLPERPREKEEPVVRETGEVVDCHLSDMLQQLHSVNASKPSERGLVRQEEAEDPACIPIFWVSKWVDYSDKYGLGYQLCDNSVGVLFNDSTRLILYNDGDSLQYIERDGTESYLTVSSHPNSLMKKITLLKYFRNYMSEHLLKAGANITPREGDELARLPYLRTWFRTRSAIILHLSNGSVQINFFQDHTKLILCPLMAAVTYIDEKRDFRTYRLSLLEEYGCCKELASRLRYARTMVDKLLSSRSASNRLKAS
# [13] = molecular target: Serine/threonine-protein kinase PLK1 (Homo sapiens) (UniProt P53350); settings: at 1 µM
# [14] = molecular target: T5, Dual specificity protein kinase TTK (Homo sapiens) (UniProt P33981); settings: at 0.1 µM
# T5 sequence (whole entry): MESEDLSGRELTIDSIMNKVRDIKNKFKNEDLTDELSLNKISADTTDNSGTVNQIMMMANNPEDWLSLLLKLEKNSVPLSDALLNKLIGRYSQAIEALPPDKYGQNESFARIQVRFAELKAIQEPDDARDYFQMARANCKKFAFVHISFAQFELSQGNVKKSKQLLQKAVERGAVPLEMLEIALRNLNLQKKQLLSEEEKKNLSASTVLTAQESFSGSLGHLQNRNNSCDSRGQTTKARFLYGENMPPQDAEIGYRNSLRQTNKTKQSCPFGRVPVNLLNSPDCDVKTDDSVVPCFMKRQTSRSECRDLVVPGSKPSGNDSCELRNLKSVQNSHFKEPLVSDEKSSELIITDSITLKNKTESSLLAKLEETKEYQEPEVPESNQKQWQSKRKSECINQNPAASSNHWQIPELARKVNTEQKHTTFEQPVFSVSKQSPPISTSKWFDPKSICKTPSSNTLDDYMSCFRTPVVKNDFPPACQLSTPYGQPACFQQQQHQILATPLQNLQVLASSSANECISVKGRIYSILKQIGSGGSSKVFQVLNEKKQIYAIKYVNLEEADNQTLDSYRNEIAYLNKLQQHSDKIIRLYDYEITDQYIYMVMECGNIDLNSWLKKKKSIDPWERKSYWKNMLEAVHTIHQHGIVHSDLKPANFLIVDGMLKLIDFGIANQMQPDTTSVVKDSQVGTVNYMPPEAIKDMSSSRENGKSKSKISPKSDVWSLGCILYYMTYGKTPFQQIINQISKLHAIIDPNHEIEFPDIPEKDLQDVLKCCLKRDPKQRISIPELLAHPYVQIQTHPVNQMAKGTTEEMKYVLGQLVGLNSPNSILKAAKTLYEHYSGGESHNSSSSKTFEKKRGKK
# [15] = test system: T6, Receptor-type tyrosine-protein kinase FLT3 (Homo sapiens), P36888 [D835Y]; settings: at 1 µM
# T6 sequence (whole entry): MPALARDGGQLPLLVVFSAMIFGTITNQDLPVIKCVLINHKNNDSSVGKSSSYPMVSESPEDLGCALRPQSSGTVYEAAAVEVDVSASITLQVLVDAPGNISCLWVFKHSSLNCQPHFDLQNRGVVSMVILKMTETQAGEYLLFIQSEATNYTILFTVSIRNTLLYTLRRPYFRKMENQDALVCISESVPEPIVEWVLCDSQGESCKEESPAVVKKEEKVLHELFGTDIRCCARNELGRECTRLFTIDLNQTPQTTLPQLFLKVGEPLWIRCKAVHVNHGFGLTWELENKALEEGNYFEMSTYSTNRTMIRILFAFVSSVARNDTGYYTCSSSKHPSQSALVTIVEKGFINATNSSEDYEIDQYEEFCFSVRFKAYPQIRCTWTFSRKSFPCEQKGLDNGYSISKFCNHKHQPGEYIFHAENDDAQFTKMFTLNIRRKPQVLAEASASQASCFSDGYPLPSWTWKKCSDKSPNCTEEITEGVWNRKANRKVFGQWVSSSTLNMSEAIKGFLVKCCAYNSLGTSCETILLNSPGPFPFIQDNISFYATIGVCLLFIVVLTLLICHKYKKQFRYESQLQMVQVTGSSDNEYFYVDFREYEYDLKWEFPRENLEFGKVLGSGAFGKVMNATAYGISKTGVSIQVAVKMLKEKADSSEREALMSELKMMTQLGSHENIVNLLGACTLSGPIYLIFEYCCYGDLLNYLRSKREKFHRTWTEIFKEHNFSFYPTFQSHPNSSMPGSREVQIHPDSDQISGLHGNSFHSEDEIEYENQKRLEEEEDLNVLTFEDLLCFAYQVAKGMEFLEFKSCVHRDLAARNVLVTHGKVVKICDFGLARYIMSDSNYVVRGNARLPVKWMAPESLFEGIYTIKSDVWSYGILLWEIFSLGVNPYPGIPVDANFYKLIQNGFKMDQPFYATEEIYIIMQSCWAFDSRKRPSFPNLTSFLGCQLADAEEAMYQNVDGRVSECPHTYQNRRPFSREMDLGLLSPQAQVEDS
# [16] = molecular target: Vascular endothelial growth factor receptor 3 (Homo sapiens) (UniProt P35916); settings: at 0.1 µM
# Chain of Vascular endothelial growth factor receptor 3 (Homo sapiens) (P35916 whole entry): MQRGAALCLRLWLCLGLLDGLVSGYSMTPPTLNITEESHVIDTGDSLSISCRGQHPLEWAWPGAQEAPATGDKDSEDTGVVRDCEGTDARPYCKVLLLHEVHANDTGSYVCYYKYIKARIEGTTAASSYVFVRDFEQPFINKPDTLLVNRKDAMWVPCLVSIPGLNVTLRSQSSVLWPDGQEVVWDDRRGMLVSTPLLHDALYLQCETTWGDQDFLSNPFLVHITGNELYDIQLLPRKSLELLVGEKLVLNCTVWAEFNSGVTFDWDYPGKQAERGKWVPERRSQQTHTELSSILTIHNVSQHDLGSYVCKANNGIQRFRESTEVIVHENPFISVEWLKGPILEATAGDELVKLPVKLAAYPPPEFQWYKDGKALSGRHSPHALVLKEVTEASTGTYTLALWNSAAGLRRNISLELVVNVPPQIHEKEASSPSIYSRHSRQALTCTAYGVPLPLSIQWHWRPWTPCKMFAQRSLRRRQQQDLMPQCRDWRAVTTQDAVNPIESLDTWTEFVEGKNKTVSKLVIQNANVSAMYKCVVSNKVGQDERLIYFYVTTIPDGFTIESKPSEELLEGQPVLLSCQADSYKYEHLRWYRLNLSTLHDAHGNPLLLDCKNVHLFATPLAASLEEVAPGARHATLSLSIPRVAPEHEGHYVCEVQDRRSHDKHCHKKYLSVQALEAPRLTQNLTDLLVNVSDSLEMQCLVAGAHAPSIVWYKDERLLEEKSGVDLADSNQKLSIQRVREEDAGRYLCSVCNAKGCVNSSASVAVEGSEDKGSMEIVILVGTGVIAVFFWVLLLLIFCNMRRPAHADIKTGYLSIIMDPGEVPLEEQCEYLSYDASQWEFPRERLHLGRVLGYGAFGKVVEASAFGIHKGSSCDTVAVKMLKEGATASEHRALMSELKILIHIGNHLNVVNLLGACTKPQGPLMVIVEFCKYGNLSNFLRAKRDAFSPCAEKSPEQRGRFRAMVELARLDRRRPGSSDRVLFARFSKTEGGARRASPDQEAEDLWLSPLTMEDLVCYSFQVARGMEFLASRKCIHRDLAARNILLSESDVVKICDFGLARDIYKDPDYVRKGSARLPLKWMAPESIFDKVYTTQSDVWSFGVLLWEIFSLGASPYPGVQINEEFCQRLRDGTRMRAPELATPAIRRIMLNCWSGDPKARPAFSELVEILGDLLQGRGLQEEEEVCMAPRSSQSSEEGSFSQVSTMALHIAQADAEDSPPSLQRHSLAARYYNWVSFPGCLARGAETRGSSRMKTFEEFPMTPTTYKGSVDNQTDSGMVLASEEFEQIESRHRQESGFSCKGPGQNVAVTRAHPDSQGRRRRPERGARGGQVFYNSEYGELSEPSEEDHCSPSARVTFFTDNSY
# [17] = molecular target: Vascular endothelial growth factor receptor 3 (Homo sapiens) (UniProt P35916); settings: at 1 µM
# [18] = molecular target: Macrophage colony-stimulating factor 1 receptor (Homo sapiens) (UniProt P07333); settings: at 0.1 µM
# Chain of Macrophage colony-stimulating factor 1 receptor (Homo sapiens) (P07333 whole entry): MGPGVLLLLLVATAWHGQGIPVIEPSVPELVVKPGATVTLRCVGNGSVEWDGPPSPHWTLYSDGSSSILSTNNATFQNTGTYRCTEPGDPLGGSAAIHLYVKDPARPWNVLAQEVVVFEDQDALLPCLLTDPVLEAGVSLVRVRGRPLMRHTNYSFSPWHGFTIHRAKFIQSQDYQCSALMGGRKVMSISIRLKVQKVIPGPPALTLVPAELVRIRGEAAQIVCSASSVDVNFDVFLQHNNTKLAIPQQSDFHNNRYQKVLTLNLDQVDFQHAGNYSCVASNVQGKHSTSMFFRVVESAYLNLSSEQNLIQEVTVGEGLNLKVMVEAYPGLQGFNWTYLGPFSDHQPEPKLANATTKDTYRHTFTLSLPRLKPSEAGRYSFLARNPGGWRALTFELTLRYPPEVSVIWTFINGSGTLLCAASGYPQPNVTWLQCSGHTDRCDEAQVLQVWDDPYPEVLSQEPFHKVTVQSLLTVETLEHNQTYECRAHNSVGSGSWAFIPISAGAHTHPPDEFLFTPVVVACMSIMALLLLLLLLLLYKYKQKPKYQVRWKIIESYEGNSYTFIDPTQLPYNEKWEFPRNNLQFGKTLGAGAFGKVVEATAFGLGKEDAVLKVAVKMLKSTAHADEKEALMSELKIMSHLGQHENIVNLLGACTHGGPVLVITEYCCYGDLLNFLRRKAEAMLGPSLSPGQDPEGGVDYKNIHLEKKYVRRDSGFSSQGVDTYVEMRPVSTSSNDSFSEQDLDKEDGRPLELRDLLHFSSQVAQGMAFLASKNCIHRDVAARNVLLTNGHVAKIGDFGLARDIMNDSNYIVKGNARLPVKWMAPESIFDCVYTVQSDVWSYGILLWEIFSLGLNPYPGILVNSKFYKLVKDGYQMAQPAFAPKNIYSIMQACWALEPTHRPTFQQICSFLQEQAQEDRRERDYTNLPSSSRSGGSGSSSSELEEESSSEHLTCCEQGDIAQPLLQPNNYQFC
# [19] = molecular target: Macrophage colony-stimulating factor 1 receptor (Homo sapiens) (UniProt P07333); settings: at 1 µM
# [20] = molecular target: Tyrosine-protein kinase Fyn (Homo sapiens) (UniProt P06241); settings: at 0.1 µM
# Chain of Tyrosine-protein kinase Fyn (Homo sapiens) (P06241 2-537 limits assumed): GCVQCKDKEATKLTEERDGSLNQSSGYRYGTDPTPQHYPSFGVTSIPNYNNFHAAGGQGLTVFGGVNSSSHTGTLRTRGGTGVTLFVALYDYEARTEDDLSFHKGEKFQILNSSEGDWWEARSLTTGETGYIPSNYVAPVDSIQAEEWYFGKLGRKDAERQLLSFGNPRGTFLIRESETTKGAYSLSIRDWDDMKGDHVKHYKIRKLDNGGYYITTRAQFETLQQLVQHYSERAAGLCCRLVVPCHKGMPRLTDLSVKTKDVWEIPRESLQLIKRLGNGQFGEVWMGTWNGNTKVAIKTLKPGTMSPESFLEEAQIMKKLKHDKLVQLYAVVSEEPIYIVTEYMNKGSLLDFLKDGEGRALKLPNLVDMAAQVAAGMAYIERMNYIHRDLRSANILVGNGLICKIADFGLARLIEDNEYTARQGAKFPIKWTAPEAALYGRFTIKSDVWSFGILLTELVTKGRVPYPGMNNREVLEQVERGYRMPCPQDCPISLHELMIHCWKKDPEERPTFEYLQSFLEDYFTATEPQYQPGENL
Structure (SMILES),inhibition [1] [%],inhibition [2] [%],inhibition [3] [%],inhibition [4] [%],inhibition [5] [%],inhibition [6] [%],inhibition [7] [%],inhibition [8] [%],inhibition [9] [%],inhibition [10] [%],inhibition [11] [%],inhibition [12] [%],inhibition [13] [%],inhibition [14] [%],inhibition [15] [%],inhibition [16] [%],inhibition [17] [%],inhibition [18] [%],inhibition [19] [%],inhibition [20] [%]
Cc1ccc2c(-c3ccnc(Nc4ccccc4)n3)c(-c3ccc(F)cc3)nn2n1,3.29,2.02,2.14,4.21,3,4.02,-0.68,2.06,2.94,-1.05,5.94,1.63,1.62,4.36,-2.14,5.68,28.3,10.5,45.1,18.7
CN1CCC(n2cnc(-c3ccc(F)cc3)c2-c2ccnc(N)n2)CC1,7.06,-0.73,0.96,2.43,2.64,2.5,2.17,3.21,3.4,7.9,11.4,2.4,0.91,5.14,1.95,1.56,2.31,2.19,6.29,0.4
